As a reminder, the AC50 is the midpoint of the concentration-response curve, whichever way the signal moves.

7 molecules from PubChem BioAssay (EPA / NIEHS) can be followed below.

The target of assay [1] is CCAAT/enhancer-binding protein beta (Homo sapiens) (UniProt P17676). Nature of the assay: ATG_C_EBP_CIS: Attagene CIS-FACTORIAL HepG2 Assay for human CCAAT/Enhancer Binding Protein (C/EBP) beta (AID 2282927). The note with it: HepG2 Attagene cis-factorial transcription factor reporter; actives raise or lower the signal. The procedure, abridged: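 Transiently transfected HepG2 (MRTU library, endogenous TF-driven promoters); 24 h dosing; total RNA → oligo(dT) RT → PCR → 6-FAM primer extension → HpaI digest → CE; fit bidirectionally vs DMSO.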
Sequence of CCAAT/enhancer-binding protein beta (Homo sapiens) (P17676 whole entry, looked up): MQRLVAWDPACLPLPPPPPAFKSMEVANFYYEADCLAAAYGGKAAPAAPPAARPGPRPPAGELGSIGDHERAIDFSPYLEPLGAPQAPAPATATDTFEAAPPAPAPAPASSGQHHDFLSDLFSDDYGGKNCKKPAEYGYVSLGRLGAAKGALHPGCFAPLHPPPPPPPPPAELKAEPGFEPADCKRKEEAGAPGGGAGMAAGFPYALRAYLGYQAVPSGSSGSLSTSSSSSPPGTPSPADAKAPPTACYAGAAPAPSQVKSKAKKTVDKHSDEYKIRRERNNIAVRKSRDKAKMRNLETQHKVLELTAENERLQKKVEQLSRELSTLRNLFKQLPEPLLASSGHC

Assay [2] is described as follows: ATG_CMV_CIS: Attagene CIS-FACTORIAL HepG2 Assay for human CMV (Internal Marker) (AID 2282928).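 Also: endpoint acts as a background internal control marker rather than a target.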 To be noted: HepG2 CMV promoter reporter, transcription factor profiling; actives raise or lower the signal. In a few lines:
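Fluorescence intensity of RT-PCR-derived reporter fragments, resolved by capillary electrophoresis, gives the signal. HepG2 liver cells bearing transfected cis-element reporters were treated 24 h; activity in either direction was fit relative to DMSO-treated controls.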

The nature of assay [3]: ATG_DR4_LXR_CIS: Attagene CIS-FACTORIAL HepG2 Assay for human Liver X Receptor (LXR), DR4 submotif (AID 2282929). To be noted: HepG2 Attagene DR4 cis-reporter, mRNA transcription; actives raise or lower the signal. In a few lines: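 HepG2, transient MRTU transfection, cis-element (DR4) promoter; 24 h compound exposure; total RNA → oligo(dT) RT → PCR → 6-FAM primer extension → HpaI cut → CE. Gain/loss vs DMSO, bidirectional fit.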

A short description of assay [4]: ATG_AP_1_CIS: Attagene CIS-FACTORIAL HepG2 Assay for human Activator Protein 1 (AP-1) (AID 2282931). The note with it: HepG2 Attagene cis-factorial AP-1 reporter mRNA; actives raise or lower the signal. The procedure, abridged: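 Transient MRTU transfection of HepG2 → 24 h chemical treatment → RNA isolation, RT-PCR, 6-FAM labelling, HpaI digest → capillary electrophoresis. Fit: bidirectional, DMSO negative control.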

Assay [5] is described as follows: ATG_BRE_CIS: Attagene CIS-FACTORIAL HepG2 Assay for human Bone Morphogenetic Protein (BMP) Response Element (BRE) (AID 2282933). To be noted: HepG2 BMP response element reporter, Attagene transcription factor profiling; actives raise or lower the signal. The procedure, abridged: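 Endogenous transcription factor activity read in transiently transfected HepG2 cells after 24 h chemical exposure. Bidirectional curve fitting against DMSO; readout is reporter transcript level by RT-PCR with capillary electrophoresis of labelled products.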

Assay [6] has as its target Retinoic acid receptor alpha (Homo sapiens) (UniProt P10276). Briefly: ATG_DR5_RAR_CIS: Attagene CIS-FACTORIAL HepG2 Assay for human Retinoic Acid Receptor Alpha (RARE), DR5 submotif (AID 2282934). To be noted: HepG2 Attagene cis-factorial RARE DR5 reporter, mRNA; actives raise or lower the signal. The procedure, abridged: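 Read-out: DR5-driven reporter transcript measured by RT-PCR, 6-FAM primer extension, HpaI digest and capillary electrophoresis. Human HepG2 liver cells carry transiently transfected cis-element reporter constructs; dosing lasts 24 h. Gain or loss of signal fitted against DMSO baseline.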

Assay [7] addresses Transcription factor E2F1 (Homo sapiens) (UniProt Q01094). Briefly: ATG_E2F_CIS: Attagene CIS-FACTORIAL HepG2 Assay for human E2F Transcription Factor 1 (AID 2282935). The note with it: HepG2 Attagene cis-reporter, E2F reporter RNA transcripts; actives raise or lower the signal. The procedure, abridged: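 Transient MRTU transfection of HepG2; 24 h compound exposure; RNA → oligo(dT) RT → PCR → FAM label → HpaI cut → CE fluorescence. Gain/loss of signal fit against DMSO.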

Assay [8] can be described thus: ATG_E_Box_CIS: Attagene CIS-FACTORIAL HepG2 Assay for human Enhancer Box (E-box) (AID 2282936). To be noted: HepG2 E-box cis-reporter transcription, actives raise or lower the signal. In a few lines:
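Transiently transfected HepG2, endogenous TF-driven reporters, 24 h dosing. Readout: RT-PCR plus capillary electrophoresis of fluorescent reporter fragments. Gain or loss of signal fitted bidirectionally against DMSO baseline.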

Assay [9] can be described thus: ATG_M_61_CIS: Attagene CIS-FACTORIAL HepG2 Assay for M61 Transcription Factor (Internal Marker) (AID 2282937). To be noted: HepG2 Attagene CIS-FACTORIAL M61 internal marker reporter; actives raise or lower the signal. In a few lines:
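Human liver HepG2, transient MRTU transfection (cis promoter elements), 24 h compound. Total RNA → oligo(dT) RT → PCR → FAM label → HpaI → CE. Internal background marker; bidirectional fitting, DMSO = baseline.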

Assay [10] in a line: ATG_EGR_CIS: Attagene CIS-FACTORIAL HepG2 Assay for human Early Growth Response 1 (EGR1) (AID 2282938). To be noted: HepG2 Attagene CIS-FACTORIAL EGR reporter mRNA; actives raise or lower the signal. The procedure, abridged:
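Transient transfection of human HepG2 with multiple cis-regulated reporter units, chemical exposure 24 h, total RNA isolated. Reverse transcription, PCR, fluorescent labelling and capillary electrophoresis quantify reporter transcripts; activity fitted bidirectionally against DMSO.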

The nature of assay [11]: ATG_M_19_CIS: Attagene CIS-FACTORIAL HepG2 Assay for M19 Transcription Factor (Internal Marker) (AID 2282939). The note with it: HepG2 Attagene CIS-FACTORIAL M19 internal marker reporter; actives raise or lower the signal. The procedure, abridged: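 Internal marker readout, fitted in both directions against DMSO, from HepG2 cells carrying transfected cis-element reporter constructs; RT-PCR and capillary electrophoresis of reporter mRNA after 24 h exposure.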

Assay [12] is described as follows: ATG_ERE_CIS: Attagene CIS-FACTORIAL HepG2 Assay for Estrogen Response Element (ERE) (AID 2282940). To be noted: HepG2 ERE cis-reporter, Attagene RNA transcript; actives raise or lower the signal. The procedure, abridged: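 After 24 h compound treatment, RNA from transfected HepG2 cells was reverse-transcribed, reporter cDNA PCR-amplified, FAM-labelled, HpaI-cut and resolved by capillary electrophoresis. ERE-driven cis reporter transcripts reflect endogenous factors; gain or loss scored against DMSO.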

Assay [13] is described as follows: ATG_Ets_CIS: Attagene CIS-FACTORIAL HepG2 Assay for human Erythroblast Transformation Specific (ETS) (AID 2282941). To be noted: HepG2 ETS cis-reporter transcription, actives raise or lower the signal. The procedure, abridged:
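Multiplexed reporter transcript profiling: HepG2, 24 h treatment, total RNA to cDNA, PCR, 6-FAM labelling, HpaI cut, capillary electrophoresis. Gain- or loss-of-signal fitted against DMSO.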

For assay [14], the target named is Hepatocyte nuclear factor 3-beta (Homo sapiens) (UniProt Q9Y261). Nature of the assay: ATG_FoxA2_CIS: Attagene CIS-FACTORIAL HepG2 Assay for human Forkhead box A2 (FOXA2) (AID 2282942). The note with it: HepG2 cis-reporter transcription factor activity, 24 h; actives raise or lower the signal. In a few lines:
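Transient MRTU transfection of HepG2 liver cells; 24 h treatment; total RNA → oligo(dT) RT → PCR → FAM primer extension → HpaI cut → CE. Bidirectional fit vs DMSO.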

A short description of assay [15]: ATG_FoxO_CIS: Attagene CIS-FACTORIAL HepG2 Assay for human Forkhead box O (FoxO) (AID 2282943). The note with it: HepG2 Attagene cis-reporter, FoxO element, mRNA; actives raise or lower the signal. In a few lines: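 Read-out: fluorescence of 6-FAM-labelled reporter cDNA fragments resolved by capillary electrophoresis. Transiently transfected HepG2 cells were dosed for 24 h; activity fitted in both directions relative to DMSO controls.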

The nature of assay [16]: ATG_GATA_CIS: Attagene CIS-FACTORIAL HepG2 Assay for human GATA Binding Protein (AID 2282944). To be noted: HepG2 GATA cis-element reporter, Attagene multiplex mRNA; actives raise or lower the signal. The procedure, abridged: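 Reporter transcripts from a GATA cis-regulated unit, among multiplexed reporters in transfected HepG2 cells, were measured by RT-PCR with capillary electrophoresis after 24 h dosing. Induction or loss scored relative to DMSO.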

Assay [17] can be described thus: ATG_GLI_CIS: Attagene CIS-FACTORIAL HepG2 Assay for human Zinc Finger Protein GLI1 (AID 2282945). To be noted: HepG2, Attagene cis-factorial reporter mRNA, GLI element; actives raise or lower the signal. In a few lines:
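Transiently transfected HepG2 cells report endogenous transcription factor activity via cis-element-driven reporter units. After 24 h compound exposure, reporter mRNA was measured by RT-PCR with capillary electrophoresis; bidirectional fitting against DMSO baseline.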

For assay [18], the target named is Bile acid receptor (Homo sapiens) (UniProt Q96RI1). Briefly: ATG_IR1_CIS: Attagene CIS-FACTORIAL HepG2 Assay for human Nuclear Receptor Subfamily 1 Group H Member 4 (NR1H4), IR1 submotif (AID 2282946). To be noted: IR1 reporter transcription, actives raise or lower the signal. In a few lines: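 Fluorescence of capillary-separated, HpaI-digested RT-PCR reporter products gave IR1-element mRNA induction in HepG2 cells 24 h after dosing. Endogenous transcription factors drove the cis-regulated reporters; activity was fitted bidirectionally against DMSO.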
Sequence of Bile acid receptor (Homo sapiens) (Q96RI1 whole entry, looked up): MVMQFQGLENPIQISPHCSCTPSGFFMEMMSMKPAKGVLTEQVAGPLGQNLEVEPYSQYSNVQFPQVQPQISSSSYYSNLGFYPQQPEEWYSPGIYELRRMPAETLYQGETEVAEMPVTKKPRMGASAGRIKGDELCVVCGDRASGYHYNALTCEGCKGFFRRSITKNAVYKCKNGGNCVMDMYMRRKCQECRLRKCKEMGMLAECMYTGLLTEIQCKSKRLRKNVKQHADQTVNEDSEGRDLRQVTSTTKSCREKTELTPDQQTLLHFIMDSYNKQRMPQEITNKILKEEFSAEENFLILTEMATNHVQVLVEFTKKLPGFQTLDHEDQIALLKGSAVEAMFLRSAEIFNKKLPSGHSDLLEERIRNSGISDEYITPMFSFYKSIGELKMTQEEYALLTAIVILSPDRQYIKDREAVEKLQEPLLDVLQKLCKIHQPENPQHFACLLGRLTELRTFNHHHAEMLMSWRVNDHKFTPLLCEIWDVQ

Assay [19] is described as follows: ATG_AP_2_CIS: Attagene CIS-FACTORIAL HepG2 Assay for human Activator Protein 2 (AP-2) (AID 2282932). The note with it: HepG2 AP-2 cis-reporter, Attagene transcription factor profiling; actives raise or lower the signal. In a few lines:
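Read-out: fluorescent reporter mRNA via RT-PCR and capillary electrophoresis, 24 h post-dose in transiently transfected HepG2. Endogenous factors drive cis-promoter reporters; gain or loss of signal fitted bidirectionally against DMSO.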

Calls of active or inactive are those of the source. The calls were made as follows: active = hit-call score of the fitted dose curve at least 0.9, where 1 is the maximum; inactive = score below 0.9.

Sequence of Retinoic acid receptor alpha (Homo sapiens) (P10276 whole entry, looked up): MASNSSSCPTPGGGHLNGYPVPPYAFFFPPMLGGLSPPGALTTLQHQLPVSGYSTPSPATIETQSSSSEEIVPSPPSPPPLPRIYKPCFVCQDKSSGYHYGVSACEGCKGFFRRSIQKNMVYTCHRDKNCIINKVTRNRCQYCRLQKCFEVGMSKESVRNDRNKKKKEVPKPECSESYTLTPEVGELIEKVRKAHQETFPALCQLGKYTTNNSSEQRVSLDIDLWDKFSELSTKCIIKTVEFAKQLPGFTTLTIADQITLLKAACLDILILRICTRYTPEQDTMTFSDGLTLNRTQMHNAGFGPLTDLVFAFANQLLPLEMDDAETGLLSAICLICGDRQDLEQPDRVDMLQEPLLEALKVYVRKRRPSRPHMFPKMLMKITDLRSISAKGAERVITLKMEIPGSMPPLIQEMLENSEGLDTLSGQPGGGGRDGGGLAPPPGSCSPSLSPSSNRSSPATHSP
Sequence of Hepatocyte nuclear factor 3-beta (Homo sapiens) (Q9Y261 whole entry, looked up): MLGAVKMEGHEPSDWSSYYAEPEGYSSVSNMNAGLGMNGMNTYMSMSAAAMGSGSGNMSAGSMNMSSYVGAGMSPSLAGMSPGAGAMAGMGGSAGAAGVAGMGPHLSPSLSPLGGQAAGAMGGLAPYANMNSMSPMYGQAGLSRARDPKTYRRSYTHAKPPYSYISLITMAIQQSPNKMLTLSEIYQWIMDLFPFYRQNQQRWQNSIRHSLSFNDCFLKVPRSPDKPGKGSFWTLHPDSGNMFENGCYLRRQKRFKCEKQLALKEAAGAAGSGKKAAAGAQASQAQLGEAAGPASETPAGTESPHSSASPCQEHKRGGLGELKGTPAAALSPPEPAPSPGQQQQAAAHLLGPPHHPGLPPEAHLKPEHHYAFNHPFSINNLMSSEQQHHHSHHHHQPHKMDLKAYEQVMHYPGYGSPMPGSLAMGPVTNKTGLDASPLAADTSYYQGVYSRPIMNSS
Sequence of Transcription factor E2F1 (Homo sapiens) (Q01094 whole entry, looked up): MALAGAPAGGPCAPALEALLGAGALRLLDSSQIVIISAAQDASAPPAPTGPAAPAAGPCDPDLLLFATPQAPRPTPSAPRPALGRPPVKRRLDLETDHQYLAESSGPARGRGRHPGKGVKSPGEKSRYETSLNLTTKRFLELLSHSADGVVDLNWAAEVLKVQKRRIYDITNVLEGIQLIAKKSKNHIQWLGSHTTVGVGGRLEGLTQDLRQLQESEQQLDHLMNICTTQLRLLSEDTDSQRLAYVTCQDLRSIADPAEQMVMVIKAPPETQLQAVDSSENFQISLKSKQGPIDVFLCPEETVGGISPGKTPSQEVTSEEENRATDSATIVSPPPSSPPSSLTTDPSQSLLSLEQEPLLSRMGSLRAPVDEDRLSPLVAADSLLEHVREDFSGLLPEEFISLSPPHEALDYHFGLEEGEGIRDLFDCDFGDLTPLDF

With `O=C(c1ccccc1)C1CCCCC1`, the outcome in assay [1], in assay [2], in [3], in assay [4], in assay [5] and in assay [6] was inactive. Also, the result in [7], in [8], in assay [9], in assay [10], in assay [11] and in assay [13] was inactive. The molecule was classed as inactive in [14], in assay [15], in [16], in [17] and in assay [18]. In assay [12], the concentration at half-maximal activity (AC50) is 17.4 µM (active) [middle of 4 runs].
Consider `OB(O)O`, for which the result in assay [1], in [2], in assay [3], in [4], in assay [5] and in [6] was inactive. Further, the result in assay [7], in assay [8], in [9], in [10], in assay [11] and in assay [12] was inactive. Further, the result in assay [13], in assay [14], in assay [15], in assay [16], in [17] and in [18] was inactive.
Take `CCNc1nc(N)nc(Cl)n1`: the outcome in assay [1], in [2], in [3], in assay [4], in [5] and in assay [6] was inactive. Besides, the call in assay [7], in assay [8], in [9], in assay [10], in assay [11] and in [13] was inactive. The molecule was classed as inactive in assay [14], in assay [15], in assay [16] and in [17].
Turning to `CCCCOCCOCCOCc1cc2c(cc1CCC)OCO2`, the result in assay [1], in assay [5], in assay [6], in assay [8], in assay [9] and in assay [10] was inactive. Also, the outcome in assay [11], in assay [13], in assay [14], in [15], in [16] and in assay [17] was inactive. The outcome in assay [18] was inactive. Also, the concentration at half-maximal activity (AC50) in assay [2] was 24.3 µM (active); in assay [3], 89.8 µM (active); in assay [4], 50 µM (active); in assay [7] it was 58.4 µM (active).
With `CCOC(=O)C(C)Oc1ccc(Oc2cnc3cc(Cl)ccc3n2)cc1` (centres undefined), the outcome in assay [1], in assay [2], in assay [3], in assay [4], in assay [5] and in assay [6] was inactive. The molecule was classed as inactive in [7], in [8], in assay [9], in [10], in assay [11] and in assay [12]. The molecule was called inactive in [13], in [14], in assay [15], in assay [16], in assay [17] and in assay [18].
In the case of `O=C(O)C1(C(=O)Nc2ccc(Cl)cc2Cl)CC1`, the outcome in assay [1], in assay [2], in assay [3], in assay [4], in [19] and in assay [5] was inactive. Moreover, the outcome in assay [6], in assay [7], in [8], in assay [9], in assay [10] and in assay [11] was inactive. Further, the molecule was classed as inactive in [12], in [13], in assay [14], in assay [15], in [16] and in [17]. Moreover, the result in [18] was inactive.
`COC(=O)c1c(Cl)nn(C)c1S(=O)(=O)NC(=O)Nc1nc(OC)cc(OC)n1`: the AC50 in assay [1] was 4.06 µM (active). For the same molecule, the result in [2], in assay [3], in assay [4], in [5], in assay [6] and in [7] was inactive. Further, the result in assay [8], in assay [9], in assay [10], in [11], in [12] and in assay [13] was inactive. Moreover, the outcome in [14], in [15], in [16], in assay [17] and in assay [18] was inactive.
